# Assay outcomes deposited in PubChem BioAssay by National Center for Advancing Translational Sciences (NCATS).
# HepG2 tox-1: kills HepG2 cells in TGF-b inhibitor counter-screen; HepG2 CAGA-GFP viability, ATP luminescence, 18 h; Potency, µM (titrated, usually from 46.1 µM), actives largely listed as cytotoxic; 410,000 tested, 0.76% active; AID 588856
#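 HepG2 CAGA-GFP cells (1000/well, DMEM with 1% FBS) received compound, then TGF-beta at 500 pg/mL final, and were incubated 18 hours at 37 degrees C. Viability was read by CellTiter-Glo luminescence. Media-only wells were set as complete cell-killing and DMSO as no toxicity.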
# A549 viability: counter-screen for Nrf2 inhibitors: cytotoxicity in A549 cells; AID 504648; A549 ARE-Fluc cells, CellTiter-Fluor viability, 18-24 h; 390,000 tested, 0.16% active; Potency, µM (doses to about 46 µM), hits mostly inhibitors
#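 A549 ARE-Fluc cells in 5% FBS OPTI-MEM, 5000 cells/well, rested 2 h then exposed to compounds in concentration-response for 18-24 h at 37 °C. Viability by CellTiter-Fluor fluorescence (Ex 405/Em 525) after 30 min; luciferase luminescence (BugLite, 15 min, RT) read afterwards.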
# TGFb inhibitor: blocks TGF-b signaling | HepG2 CAGA-GFP TGF-b/SMAD3 reporter, GFP fluorescence, 18 h; TGF-beta stimulated, 500 pg/mL final | Potency, µM (highest dose often 46.1 µM), hits mostly inhibitors | 410,000 tested, 1.2% active | AID 588855; note: nearly all actives have a fitted effect of over 65% in size
#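 Cell-based qHTS in HEPG2 carrying a CAGA-GFP Smad reporter; compounds added before 500 pg/mL final TGF-beta, 18 h incubation at 37 degrees C, GFP fluorescence quantified per cell by imaging cytometry.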
# Nrf2 inh: Nrf2 pathway inhibition; A549 ARE-Fluc reporter, luciferase luminescence, 18-24 h; Potency, µM (top dose mostly 46 µM), hits mostly inhibitors; 360,000 tested, 2.1% active; AID 504444; note: nearly all actives have a fitted effect of over 60% in size
#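 In this cell-based qHTS, ARE-driven firefly luciferase in A549 cells reports Nrf2 activity; the luminescent signal after BugLite lysis is the measured value, with a prior CellTiter-Fluor read for cell health.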
# Nrf2 activator: activates Nrf2 signaling; 410,000 tested, 0.31% active; AREc32 ARE-luciferase reporter (MCF7-derived line), luminescence, 24 h; AID 624171; Potency, µM (doses to about 46.1 µM), usual class: activators; note: nearly all actives have a fitted effect of over 65% in size
#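 Cells of the AREc32 ARE-luciferase line are plated in OPTI-MEM containing 5% FBS and left overnight at 37 deg C. Compounds are pinned in, incubation continues 24 hr, and firefly luciferase signal is then measured.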
# TGFb confirm: TGF-b pathway inhibition, cherry-pick retest | AID 720534 | 1,600 tested, 63% active | Potency, µM (titrated, usually from 46.1 µM), most hits filed as inhibitors | shares compounds with TGFb inhibitor | HepG2 CAGA-GFP TGF-b reporter, GFP fluorescence, 18 h; cells stimulated with TGF-beta, 500 pg/mL; note: nearly all actives have a fitted effect of over 65% in size
# HepG2 tox-2: toxic to HepG2 cells in TGF-b counterscreen | shares compounds with TGFb inhibitor | HepG2 CAGA-GFP viability, ATP luminescence, 18 h; cells stimulated with TGF-beta, 500 pg/mL | Potency, µM (titrated, usually from 46.1 µM), usual class: inhibitors | 1,600 tested, 27% active | AID 720535; note: nearly all actives have a fitted effect of over 70% in size
# CCL64 TGFb inh: blocks TGF-b signaling in CCL64 reporter cells | shares compounds with TGFb inhibitor | CCL64 CAGA-GFP reporter, TGF-b stimulated, GFP fluorescence, 18 h | Potency, µM (doses to about 46.1 µM), actives largely listed as inhibitors | 1,600 tested, 41% active | AID 720536; note: nearly all actives have a fitted effect of over 65% in size
# COP TGFb inh: validation of TGF-b inhibitors in HepG2 COP promoter reporter; shares compounds with TGFb inhibitor; HepG2 COP-GFP TGF-b reporter, GFP fluorescence, 18 h; cells stimulated by added recombinant TGF-beta; Potency, µM (top dose mostly 46.1 µM), most hits filed as inhibitors; 1,600 tested, 3% active; AID 720537; note: nearly all actives have a fitted effect of over 70% in size
# A number is an active result; i = inactive; ? = inconclusive; nt = no result shown; [ ] = another dose, or the depositor's remark. Only some compounds are listed: those with a hit (about 3.6% of all), similar ones and a draw of the others. Calls come from the whole dose curve; as a rule, active = well fitted curve in the direction sought with a large enough effect; inconclusive = small, poorly fitted or top-dose-only effect, or another doubt; inactive = no such curve, though single readings can be large; an effect the other way counts as inactive or inconclusive.
SMILES,HepG2 tox-1,A549 viability,TGFb inhibitor,Nrf2 inh,Nrf2 activator,TGFb confirm,HepG2 tox-2,CCL64 TGFb inh,COP TGFb inh
Cc1ccc(-c2c(C(=O)NCc3ccc(F)cc3)oc(=O)c3ccccc23)cc1,i,i,?,i,i,?,i,i,i
Cc1cccc2c(=O)c(-c3ccc4c(c3)OCO4)c(NC(=O)c3ccco3)oc12,i,i,i,?,i,nt,nt,nt,nt
COc1cccc(-c2cnc3c(NC=O)cc(-c4ccccc4Oc4ccccc4)cn23)c1,i,nt,10µM,nt,i,12µM,i,?,i
C=CCn1c(O)c(N=NC(=S)Nc2ccc(OC)cc2)c2ccccc21,i,?,?,?,i,?,?,?,i
CC(C)(C)NC(=O)COc1ccc(CNc2ncn[nH]2)cc1,i,i,i,i,i,nt,nt,nt,nt
COc1ccc(-c2noc(-c3cccs3)n2)cc1OC,i,i,i,?,?,nt,nt,nt,nt
COC(=O)c1scc(C)c1NC(=O)c1cccc(C#N)c1,i,i,i,i,i,nt,nt,nt,nt
Cc1cc(Cl)c(S(=O)(=O)N2CCN(c3ccccn3)CC2)cc1OCC(=O)NC1CCCCC1,i,i,10µM,?,i,12µM,?,i,i
CCc1ccc(S(=O)(=O)Nc2c(NC3CCCCC3)c3ccccc3oc2=O)cc1,i,i,15.8µM,25.9µM,i,?,i,i,i
COc1cccc(-c2cnc3c(NC=O)cc(-c4ccc(S(C)(=O)=O)cc4)cn23)c1,i,nt,1.8µM,nt,i,4.6µM,i,2.1µM,i
CCCCc1ccc(NC(=O)CN(C)CC(=O)Nc2ccccc2Cl)cc1,i,i,22µM,i,i,?,i,?,i
S=c1[nH]nc(-c2ccc(Cl)cc2)n1/N=C/c1cccs1,i,i,i,i,i,nt,nt,nt,nt
COc1cc(C2CC(=O)c3cnc(N4CCN(Cc5ccccc5)CC4)nc3C2)cc(OC)c1OC (centres undefined),i,?,i,?,i,nt,nt,nt,nt
CCN(Cc1nc2cc(Cl)ccc2c(=O)[nH]1)C(=O)c1cc2c(s1)CCCCC2,i,i,i,i,i,nt,nt,nt,nt
CCN(CCCNC(=O)c1cc2c(=O)[nH]c3ccc(C)cc3c2s1)c1ccc(C)cc1,i,i,i,i,i,nt,nt,nt,nt
CC(=O)N1CCN(c2ccc(NC(=O)c3ccc([N+](=O)[O-])o3)cc2Cl)CC1,i,?,6.3µM,?,?,4.6µM,18µM,12µM,i
COc1ccc(C(c2c(O)ccc3ccccc23)N2CCOCC2)c(OC)c1 (centres undefined),i,i,6.31µM,?,?,?,23.1µM,?,?
OC(COC(c1ccccc1)c1ccccc1)CN1CCc2ccccc2C1 (centres undefined),i,i,i,i,i,nt,nt,nt,nt
Cc1nc(CS(=O)(=O)c2ccc(Cl)cc2)cc(N2CCOCC2)n1,i,i,i,i,i,nt,nt,nt,nt
Cc1cccc(/C=C/C(=O)c2ccc([N+](=O)[O-])o2)c1,10µM,?,2.2µM,?,?,3.3µM,5.2µM,2.1µM,?
CCOC(=O)C1CCCN(C(=O)CSc2ccc(Br)cc2)C1 (centres undefined),i,i,i,i,i,nt,nt,nt,nt
COc1ccc2c(c1OC)C(=O)OC2Nc1nc(-c2cc3ccccc3oc2=O)cs1 (centres undefined),i,i,i,?,i,nt,nt,nt,nt
Cc1cccc(C)c1-n1nnnc1C(c1cccs1)N1CCN(C/C=C/c2ccccc2)CC1 (centres undefined),i,nt,?,nt,i,?,i,21µM,i
COc1ccc(C2CC(c3c(-c4ccccc4)c4cc(Cl)ccc4[nH]c3=O)=NN2S(C)(=O)=O)cc1OC (centres undefined),i,i,8.9µM,i,i,?,i,?,i
Clc1ccccc1Nc1nc(-c2ccncc2)nc2ccccc12,i,i,i,i,i,i,23.1µM,?,i
SMILES,HepG2 tox-1,A549 viability,TGFb inhibitor,Nrf2 inh,Nrf2 activator,TGFb confirm,HepG2 tox-2,CCL64 TGFb inh,COP TGFb inh
COc1cc(NC(=O)C2Cc3ccccc3CN2S(C)(=O)=O)cc(OC)c1 (centres undefined),i,i,11µM,i,i,i,i,i,i
COc1ccc(NC(=O)CN(C)S(=O)(=O)c2ccc3[nH]c4c(c3c2)CCCC4)cc1Cl,i,i,?,?,i,nt,nt,nt,nt
CCC(=O)Nc1cccc(C(=O)/C=C/c2cc(Br)ccc2OC)c1,11.2µM,i,3.55µM,i,?,3.66µM,7.31µM,3.66µM,?
CC(=O)c1cccc(NC(=O)C2CCCN(C(=O)c3cnn(-c4ccccc4)c3-n3cccc3)C2)c1 (centres undefined),i,i,i,i,i,nt,nt,nt,nt
COc1ccc(NC(=O)c2cccc(S(=O)(=O)Nc3ccc(Br)cc3)c2)cn1,i,?,i,?,i,nt,nt,nt,nt
C=CCn1c(=N)n(CC(O)COc2ccccc2OC)c2ccccc21 (centres undefined),i,i,i,i,i,nt,nt,nt,nt
Cc1ccc(OC(C)C(=O)Nc2ccncc2)cc1C (centres undefined),i,i,10µM,?,i,?,?,i,i
Cc1ccc(-c2ccc(SCC(=O)Nc3ccc4c(c3)OCCO4)nn2)cc1,i,i,3.2µM,i,i,21µM,i,i,i
CC(=NNC(=S)N1CCCCC1)c1ccccn1,i,nt,0.631µM,nt,i,1.3µM,?,0.651µM,i
COc1ccc(O)c(-c2cc(-c3ccccc3Cl)[nH]n2)c1,i,i,7.9µM,i,?,18µM,?,26µM,i
CCOC(=O)c1c(C)c(C(=O)N2CCCCCC2)c(C)n1C,i,i,i,nt,i,nt,nt,nt,nt
